According to PubChem BioAssay AID489008 (National Center for Advancing Translational Sciences (NCATS), 2010):
Inconclusive results are not listed. Active and inactive are the calls of the source. Calls come from the whole dose curve; as a rule, active = well fitted inhibition curve with a large enough effect; inconclusive = small, poorly fitted or top-dose-only effect; inactive = flat fitted curve, though single readings scatter.

Target: Ferritin light chain (Equus caballus) (UniProt P02791)
Experiment: Confirmation Assay for Identification of Novel General Anesthetics; note: nearly all actives have a fitted effect of over 40% in size
Conditions: apoferritin 1-aminoanthracene fluorescence displacement
In short: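 Horse apoferritin (10 uM) pre-loaded with 1-AMA (50% saturated, PBS) exposed to compounds 10 min at room temperature; loss of 1-AMA fluorescence (380/535 nm) scaled between free and bound ligand, curves fitted with Hill equation.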
Potency is the fitted concentration of half-maximal effect.

Ferritin light chain (Equus caballus), sequence (P02791 2-175 limits assumed): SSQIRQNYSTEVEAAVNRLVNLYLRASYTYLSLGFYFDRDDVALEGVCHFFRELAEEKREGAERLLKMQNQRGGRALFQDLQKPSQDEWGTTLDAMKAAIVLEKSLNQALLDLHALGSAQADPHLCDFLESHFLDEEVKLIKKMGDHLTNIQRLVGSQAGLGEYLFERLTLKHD

| SMILES | Potency |
| --- | --- |
| Cc1ccc(-c2ccc(=O)n(CC(=O)NCCC(C)C)n2)cc1 | 5.01 µM (active) |
| CCN(C(=O)c1ccco1)C1C2CC3CC(C2)CC1C3 (stereo not drawn) | 14.1 µM (active) |
| CC(C)c1ccccc1OCC(=O)N1CCCCCCC1 | 11.2 µM (active) |
| Cc1ccc(C(=O)N2CCCc3ccccc32)c(F)c1F | 22.4 µM (active) |
| Cc1cc(NS(=O)(=O)N(C)C)ccc1C(C)C | 20 µM (active) |
| CCN1C(=O)N(c2ccc(Cl)cc2)C(C)=CC1(C)C | 35.5 µM (active) |
| Cn1cc(Br)c(C(=O)NC2C3CC4CC(C3)CC2C4)n1 (stereo not drawn) | 10 µM (active) |
| Cc1ccc(C(=O)COC(=O)c2ccc(Br)o2)cc1C | 15.8 µM (active) |
| Cc1ccc(NCc2ccccc2)cc1 | 10 µM (active) |
| O=C(NC1CCCCCCC1)c1cc(COc2ccc3ncccc3c2)on1 | 12.6 µM (active) |
| COc1cc(C(=O)O[C@@H]2CC3CC[C@]2(C)C3(C)C)ccc1O | 14.1 µM (active) |
| O=C1C2CC=CCC2C(=O)N1Cc1ccccc1Cl (stereo not drawn) | 7.94 µM (active) |
| CC1CCCN(C(=O)COc2ccc(Nc3ccccc3)cc2)C1 (stereo not drawn) | 25.1 µM (active) |
| Cn1cc([N+](=O)[O-])c(C(=O)Nc2ccc(C3CCCCC3)cc2)n1 | 14.1 µM (active) |
| O=C(CNC(=O)c1ccco1)OCC(=O)c1ccc2c(c1)CCCC2 | 31.6 µM (active) |
| COCCCNC(=O)Cn1nc(-c2ccc(C)cc2)ccc1=O | 14.1 µM (active) |
| O=C(Cn1sc2ccccc2c1=O)NC12CC3CC(CC(C3)C1)C2 | 15.8 µM (active) |
| CSC(=O)NC12CC3CC(CC(C)(C3)C1)C2 | 5.62 µM (active) |
| Nc1cc(C(F)(F)F)ccc1Nc1ccccc1 | 25.1 µM (active) |

| SMILES | Potency |
| --- | --- |
| O=C1CC(c2ccc(O)cc2)Oc2ccccc21 (stereo not drawn) | 15.8 µM (active) |
| CCc1ccc(CNC(=O)Cn2nc(-c3ccccc3)ccc2=O)cc1 | 10 µM (active) |
| O=C1CCCc2ccccc2N1Cc1ccccc1Cl | 15.8 µM (active) |
| O=C(Nc1cccc(F)c1)N1CCCCCC1 | 12.6 µM (active) |
| CN(C)CC(=O)Nc1ccc(Oc2ccc(Cl)cc2)cc1 | 28.2 µM (active) |
| CCc1c(O)nc(SC2CC(=O)N(c3ccccc3)C2=O)[nH]c1=O (stereo not drawn) | 31.6 µM (active) |
| O=C(O)Cc1csc(Nc2cccc(Cl)c2)n1 | 12.6 µM (active) |
| CCN1C(=O)N(c2cccc3ccccc23)C(C)=CC1(C)C | 14.1 µM (active) |
| Cc1ccccc1Oc1ccccc1N | 15.8 µM (active) |
| CC1CCCC(C)N1C(=O)CSc1nnnn1Cc1ccccc1 (stereo not drawn) | 8.91 µM (active) |
| CCCn1nnc(NC(=O)COc2ccc(C3CCCCC3)cc2)n1 | 12.6 µM (active) |
| Cc1cc(C(F)(F)F)n(-c2ccc(N)cc2)n1 | 17.8 µM (active) |
| CC(=O)c1cccc(NC(=O)CN2C(=O)NC3(CCCCCCC3)C2=O)c1 | 14.1 µM (active) |
| Cc1ccc(C(=S)N2CCCCCC2)cc1 | 28.2 µM (active) |
| Cc1ccc(Cn2cccc(NC(=O)NCc3ccccc3)c2=O)cc1 | 7.08 µM (active) |
| Cc1ccccc1OCC(=O)N1CCCCCCC1 | 7.94 µM (active) |
| O=C(Cc1ccccc1)N1CCc2ccccc21 | 14.1 µM (active) |
| COc1cccc(NS(=O)(=O)c2ccc(Br)s2)c1 | 15.8 µM (active) |
| Cc1ccc(CCC(=O)Nc2cc(Cl)ccc2Cl)o1 | 7.94 µM (active) |
